High-throughput results from PubChem BioAssay.
Sampled rows, rich in hits. Any-hit rate of the full collection: about 9.2%.
SMN2 splice enh – qHTS Assay for Enhancers of SMN2 Splice Variant Expression; HEK293 SMN2-luciferase splicing reporter, luminescence, 30-36 h; Potency, µM (series often up to 46.1 µM), for the others: at the top dose activity change, positive = activation, hits mostly activators; hit rate 2.8% among 210,000; also: % of control where 0% means no effect; nearly all actives have a fitted effect of over 55% in size
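HEK293 cells carry an SMN2 […]–luciferase reporter in which exon 7 inclusion puts luciferase in frame. Cells were plated 10-12 h before compound addition, then incubated 30-36 h at 37C. ONE-Glo luminescence was read; sodium butyrate at 4.5 mM final served as control.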
ELG1 repair inh – qHTS screen for small molecules that inhibit ELG1-dependent DNA repair in human embryonic kidney (HEK293T) cells expressing luciferase-tagged ELG1; hit rate 2.3% among 330,000; HEK293T ELG1-luciferase reporter, luminescence, 16 h; DNA damage induced by 5-fluorouridine; Potency, µM (top dose mostly 46.1 µM), inactives show at the highest dose activity change, negative = inhibition, actives largely listed as inhibitors; also: % is scaled to controls: 0 for no effect and ±100 for the full control effect; nearly all actives have a fitted effect of over 55% in size
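Quantitative HTS, concentration-response format. 2,000 cells/well co-treated with 5-fluorouridine and compound, 16 hr in 5% CO2 at 37 °C; ONE-Glo luminescence read after 30 min.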
Rab9 prom act – qHTS Assay for Rab9 Promoter Activators; Huh7 Rab9 promoter-luciferase reporter, luminescence, 24 h; Potency, µM (top dose mostly 9.22 µM), for the others: at the highest dose activation, negative = inhibition, usual class: activators; hit rate 2.8% among 320,000; AID 485297, 2010; also: % of control where 0% means no effect; nearly all actives have a fitted effect of over 60% in size
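Rab9 promoter-driven luciferase in stably transfected Huh7 cells; 1500 cells/well rested 2 h, exposed to compound in DMSO for 24 h at 37 °C, 5% CO2. Luminescence read 10 min after adding luciferase reagent at ambient temperature.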
NPC1 promoter act – qHTS Assay for NPC1 Promoter Activators; Huh7 NPC1 promoter luciferase reporter, 24 h; Potency, µM (top dose mostly 9.22 µM), without a hit: top-dose activation, usual class: activators; hit rate 2.4% among 320,000; also: % of control where 0% means no effect; nearly all actives have a fitted effect of over 60% in size
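Stable NPC1-promoter luciferase Huh7 line; cpd (DMSO) 24 h, 37 °C, 5% CO2; Amplite luciferase reagent 10 min RT; luminescence readout. qHTS format.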
ELG1 genotoxic – qHTS screen for small molecules that induce genotoxicity in human embryonic kidney (HEK293T) cells expressing luciferase-tagged ELG1. AID 504466, 2011. hit rate 1.3% among 330,000. Potency, µM (titrated, usually from 46 µM), without a hit: at the top dose activity change, positive = activation, hits mostly activators. HEK293T ELG1-luciferase reporter, luminescence, 16 h; also: % of control where 0% means no effect; nearly all actives have a fitted effect of over 60% in size
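Genotoxic stress is detected as increased luminescence from luciferase-tagged ELG1 in HEK293T cells, measured with ONE-Glo after a 16 hr treatment at 37 °C.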
FLuc counter – qHTS profiling assay for firefly luciferase inhibitor/activator using purifed enzyme and Km concentrations of substrates (counterscreen for miR-21 project) | AID 588342, 2011 | hit rate 6.9% among 360,000 | purified FLuc, Km substrates, luminescence inhibition | Potency, µM (series often up to 57.5 µM), for the others: at the top dose activity change, negative = inhibition, actives largely listed as inhibitors;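 also: plate controls were vehicle for no effect and reference inhibitor for full effect; nearly all actives have a fitted effect of over 55% in size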
Target sequence (P08659 whole entry, looked up): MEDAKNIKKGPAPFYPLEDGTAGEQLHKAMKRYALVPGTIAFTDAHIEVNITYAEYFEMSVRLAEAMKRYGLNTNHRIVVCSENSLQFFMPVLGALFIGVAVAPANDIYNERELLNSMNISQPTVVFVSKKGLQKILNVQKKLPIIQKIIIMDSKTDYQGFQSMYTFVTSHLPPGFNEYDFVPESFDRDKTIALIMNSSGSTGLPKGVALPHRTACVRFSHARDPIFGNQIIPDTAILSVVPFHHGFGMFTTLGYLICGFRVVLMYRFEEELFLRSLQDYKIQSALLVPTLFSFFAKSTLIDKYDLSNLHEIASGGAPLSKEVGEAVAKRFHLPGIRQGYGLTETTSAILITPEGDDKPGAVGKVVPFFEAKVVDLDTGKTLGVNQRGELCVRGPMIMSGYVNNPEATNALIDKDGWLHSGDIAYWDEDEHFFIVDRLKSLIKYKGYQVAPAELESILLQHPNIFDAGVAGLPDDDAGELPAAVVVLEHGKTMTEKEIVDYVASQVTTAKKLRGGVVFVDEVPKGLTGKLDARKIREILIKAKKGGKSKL
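Biochemical qHTS of compounds, final roughly 60 µM downward over six points, against 10 nM purified firefly luciferase using Km concentrations of substrates (10 uM D-luciferin, 10 uM ATP) in Tris acetate pH 7.5 buffer; luminescence output.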
* = called active by the depositor; [ ] = remark or other dose. Calls follow the shape of the dose curve; as a rule, active = well fitted curve in the direction sought with a large enough effect; inconclusive = small, poorly fitted or top-dose-only effect, or another doubt; inactive = no such curve, though single readings can be large; an effect the other way counts as inactive or inconclusive. Potency is read from the fitted curve at half-maximal effect.

Screening CCn1c(/C=C/c2ccc(O)c(O)c2)nc2ccccc2c1=O returned ELG1 repair inh -18%, Rab9 prom act 14%, NPC1 promoter act -16%, ELG1 genotoxic 0% and FLuc counter -16%.
Screening Cc1nc(SCc2nc3ccccc3[nH]2)c2oc3cc([N+](=O)[O-])ccc3c2n1 returned ELG1 repair inh 23µM* and ELG1 genotoxic 0%.
For COc1c(Cl)cc(C(=O)Nc2ccccc2C(=O)O)cc1Cl the results were SMN2 splice enh -3%, ELG1 repair inh inconclusive, Rab9 prom act 18%, NPC1 promoter act 3%, ELG1 genotoxic 2% and FLuc counter 17µM*.
CCC(=O)Nc1ccc(C(=O)CSc2nnc(-c3ccc(NS(C)(=O)=O)cc3)n2C)cc1OC was read as SMN2 splice enh 3%, ELG1 repair inh 9%, Rab9 prom act 2%, NPC1 promoter act -1%, ELG1 genotoxic 5% and FLuc counter 4%.
Screening CCOc1ccc(NC(=O)CN2C(C(=O)OC)=C(c3ccccc3)c3cc(Cl)ccc3S2(=O)=O)cc1 returned SMN2 splice enh -4% and FLuc counter 0%.
Screening CC(C)(C)c1cc[n+](C2=C([O-])c3ccccc3C(=O)/C2=N\S(=O)(=O)c2cccs2)cc1 returned ELG1 repair inh 2.9µM*, Rab9 prom act -48%, NPC1 promoter act -22%, ELG1 genotoxic -11% and FLuc counter inconclusive.
For Cc1ccc(C(=O)Nc2ccc(N3CCOCC3)cc2)cc1 the results were ELG1 repair inh inconclusive, Rab9 prom act 4µM*, NPC1 promoter act 2.8µM*, ELG1 genotoxic 21µM* and FLuc counter 12µM*.
Screening Cc1ccc(C(=O)c2cc3ccccc3o2)cc1[N+](=O)[O-] returned SMN2 splice enh -4%, ELG1 repair inh 1%, Rab9 prom act 2.8µM*, NPC1 promoter act inconclusive, ELG1 genotoxic inconclusive and FLuc counter 7.6µM*.
Screening CCOc1cc(N2CCOCC2)c(OCC)cc1NC(=O)COc1ncnc2ccccc12 returned SMN2 splice enh 6%, ELG1 repair inh -31%, Rab9 prom act 1%, NPC1 promoter act -4%, ELG1 genotoxic -2% and FLuc counter -1%.
For COc1cc(NC(=O)c2ccc(NC3=NC4CS(=O)(=O)CC4S3)cc2)cc(OC)c1OC (stereo unspecified) the results were ELG1 repair inh -1%, Rab9 prom act -2%, NPC1 promoter act -4%, ELG1 genotoxic 5% and FLuc counter 12%.
Screening C/C(N)=C(/C#N)C(=O)CSc1nnc(Nc2cccc(C)c2)s1 returned SMN2 splice enh 16µM*, ELG1 repair inh inconclusive, Rab9 prom act inconclusive, NPC1 promoter act inconclusive, ELG1 genotoxic inconclusive and FLuc counter 5.4µM*.
CC(C)(C)OC(=O)N1Cc2ccccc2C[C@H]1C(=O)NCC(=O)Nc1ccc2c(c1)OCCO2 was read as ELG1 repair inh inconclusive, Rab9 prom act 0%, NPC1 promoter act 1%, ELG1 genotoxic inconclusive and FLuc counter 21µM*.
COc1ccc(OCc2cc(C(=O)NCC3CCCCO3)no2)c(Cl)c1 (stereo unspecified) was read as ELG1 repair inh inconclusive, Rab9 prom act 4µM*, NPC1 promoter act inconclusive, ELG1 genotoxic inconclusive and FLuc counter inconclusive.
For CC1(C(=O)O)COC(c2ccc(Cl)cc2)OC1 (stereo unspecified) the results were ELG1 repair inh 0%, Rab9 prom act -6%, NPC1 promoter act -2%, ELG1 genotoxic -1% and FLuc counter 2%.
CCCN1C(=O)/C(=C/c2c(N3CCNC(=O)C3CC(=O)OCC)nc3c(C)cccn3c2=O)SC1=S (stereo unspecified) was read as ELG1 repair inh 5.8µM*, Rab9 prom act -1%, NPC1 promoter act -5%, ELG1 genotoxic -10% and FLuc counter 1%.
O=C(CSc1nnc(-c2ccccc2O)o1)N1CCc2ccccc2C1 was read as SMN2 splice enh -47%, ELG1 repair inh -29%, Rab9 prom act 27%, NPC1 promoter act -2%, ELG1 genotoxic 0% and FLuc counter -17%.
Cc1cc(NC(=O)c2oc3ccccc3c2C)ccc1-n1cnnn1 was read as SMN2 splice enh -10%, ELG1 repair inh 16%, Rab9 prom act 4%, NPC1 promoter act 19%, ELG1 genotoxic -2% and FLuc counter 4.8µM*.
For Cc1cc(C)nc(NC(=O)c2ccc(Br)cc2)n1 the results were ELG1 repair inh 1%, Rab9 prom act -2%, NPC1 promoter act 2%, ELG1 genotoxic -3% and FLuc counter 2%.
`O=C(Nc1cc(Cl)ccc1Cl)c1noc2c1CCCC2` gave ELG1 repair inh 15%, Rab9 prom act -2%, NPC1 promoter act 2%, ELG1 genotoxic 1% and FLuc counter -9%.
For COc1ccc(NC(=O)CN(C)C(=O)Cc2ccc(S(=O)(=O)N3CCOCC3)s2)cc1 the results were ELG1 repair inh 25%, Rab9 prom act 17%, NPC1 promoter act 4%, ELG1 genotoxic -2% and FLuc counter 1%.
`CCOc1cccc(/C=N/NC(=S)Nc2cc(S(=O)(=O)N3CCOCC3)ccc2N2CCOCC2)c1O` gave SMN2 splice enh -83%, ELG1 repair inh 5.8µM*, Rab9 prom act -23%, NPC1 promoter act -17%, ELG1 genotoxic -2% and FLuc counter inconclusive.
Screening CCN1CCN(c2cc(C)c3cc(NC(=O)c4cccc(OC)c4)ccc3n2)CC1 returned ELG1 repair inh inconclusive, Rab9 prom act 20%, NPC1 promoter act 16%, ELG1 genotoxic 12% and FLuc counter 19µM*.
Screening CC(=O)Nc1ccccc1C(=O)C(=O)Nc1cccc(C(=O)NC2CC2)c1 returned SMN2 splice enh 0%[1.84 µM], ELG1 repair inh inconclusive, Rab9 prom act 2.8µM*, NPC1 promoter act inconclusive, ELG1 genotoxic 13% and FLuc counter -11%.
For COc1ccc(OCCCC(=O)OC(C)C(=O)Nc2ccc(S(N)(=O)=O)cc2)cc1 (stereo unspecified) the results were ELG1 repair inh 3%, Rab9 prom act 2%, NPC1 promoter act 0%, ELG1 genotoxic 26% and FLuc counter -1%.
Screening Cc1ccc(-n2nnnc2CN2CCCCC2)cc1 returned SMN2 splice enh 6%, ELG1 repair inh -5%, Rab9 prom act -1%, NPC1 promoter act -1%, ELG1 genotoxic -1% and FLuc counter -8%.
Screening Cc1cc(NC(=O)CSc2nnc(-c3ccc4c(c3)OCCO4)o2)no1 returned SMN2 splice enh 7.1µM*, ELG1 repair inh inconclusive, Rab9 prom act inconclusive, NPC1 promoter act inconclusive, ELG1 genotoxic inconclusive and FLuc counter inconclusive.
O=C(NCc1ccccc1F)C1CCCN(C(=O)N2CCOc3ccccc32)C1 (stereo unspecified) was read as FLuc counter -1%.
For Cc1ccn2cc(-c3cc4ccccc4oc3=O)nc2c1 the results were ELG1 repair inh inconclusive, Rab9 prom act 0.28µM*, NPC1 promoter act 0.32µM*, ELG1 genotoxic 0.46µM* and FLuc counter 0.43µM*.
